Reference: PubChem BioAssay (NCATS)
Results filed as inconclusive are left out. The source made the active and inactive calls. The call rests on the fitted dose curve; in most records, active means well fitted cell-killing curve with a large enough effect; inconclusive means small, poorly fitted or top-dose-only effect, or effect the other way; inactive means flat fitted curve, though single readings scatter.

Tests used:
Assay in all cases: Primary qHTS to identify gynecologic anti-cancer compounds using libraries of approved drugs and bioactive compounds (AID 1345084); further: nearly all actives have a fitted effect of over 55% in size
Conditions in all cases: Gynecologic cancer cell panel viability, ATPlite luminescence, 48 h; series mostly up to 57.5 µM
[1] = system: OV90
Procedure, shortened: (§1)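 Cells, 1,000 per well, were allowed to settle for 16 h at 37 C before compound addition. Five concentrations were tested for 48 h, and viability was read by ATPlite luminescence after 15 min at room temperature.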

[2] = system: PA-1
Procedure, shortened: as §1

[3] = system: SKOV3
Procedure, shortened: as §1

[4] = system: Tov-21-G
Procedure, shortened: as §1

[5] = system: Tov112D
Procedure, shortened: as §1
On the % scale 0 is the no-effect control and ±100 the full control effect.

CCOc1ccc(-c2nn3ncccc3c2-c2ccc(S(C)(=O)=O)cc2)cc1
inactive: Potency [1] | Potency [2] | Potency [3] | Potency [4] | Potency [5]

CC1=C(C)C(=O)OC(C(C)C2C(O)CC3C4C5OC5C5(O)CC(OC6OC(CO)C(OC7OC(C)C(O)C(O)C7O)C(O)C6O)CC(O)C5(C)C4CCC32C)C1 (stereo not given)
inactive: Potency [1] | Potency [2] | Potency [3] | Potency [4] | Potency [5]

O=C(OCC1=C[C@@H](O)[C@@H]2C=CO[C@@H](O[C@@H]3O[C@H](CO)[C@@H](O)[C@H](O)[C@H]3O)[C@H]12)c1ccc(O)cc1
inactive: Potency [1] | Potency [2] | Potency [3] | Potency [4] | Potency [5]

Cc1nc(-c2cccnc2)sc1C(=O)Nc1ccccc1-c1cn2c(CN3CCOCC3)csc2n1
inactive: Potency [1] | Potency [2] | Potency [3] | Potency [4] | Potency [5]

COc1cc(C)c(C(=O)NC2C(C)OC(OC3CCC(C)C4C3C=C(C)C3/C(C)=C\CC/C(C)=C/C5(C)C=C(C(=O)O)C(C)CC56OC(=O)/C(=C(\O)C34C)C6=O)C(O)C2(C)O)c(O)c1 (stereo not given)
inactive: activity change, negative = cytotoxicity [1] 6.29% [at 11.6 µM] | activity change, negative = cytotoxicity [2] -2.04% [at 11.6 µM] | activity change, negative = cytotoxicity [3] -10.1% [at 11.6 µM] | activity change, negative = cytotoxicity [4] 4.24% [at 11.6 µM] | activity change, negative = cytotoxicity [5] 8.49% [at 11.6 µM]

O=C(O[C@H]1[C@H](Oc2ccc(O)cc2CO)O[C@H](CO)[C@@H](O)[C@@H]1O)c1ccccc1
inactive: Potency [1] | Potency [2] | Potency [3] | Potency [4] | Potency [5]

C[C@H]1CCN2C[C@]34C[C@@]5(C(=O)Nc6c5ccc5c6OC=CC(C)(C)O5)C(C)(C)C3C[C@]12C(=O)N4C (stereo not given in full)
inactive: Potency [1] | Potency [2] | Potency [3] | Potency [4] | Potency [5]

COc1ccc(O[C@@H]2O[C@H](CO)[C@@H](O)[C@H](O)[C@H]2O)cc1OC
inactive: Potency [1] | Potency [2] | Potency [3] | Potency [4] | Potency [5]

CO[C@H]1c2cc(C(C)C)c(O)c(O)c2[C@@]23CCCC(C)(C)C2[C@@H]1OC3=O (stereo not given in full)
inactive: Potency [1] | Potency [2] | Potency [3] | Potency [4] | Potency [5]

CCC(=O)N1CCc2cc(OC)c(O)cc2C1
inactive: Potency [1] | Potency [2] | Potency [3] | Potency [4] | Potency [5]

CC1=CC2=C(C)C(=O)[C@](C)(O)[C@H](O)C2=CO1
inactive: Potency [1] | Potency [2] | Potency [3] | Potency [4] | Potency [5]

CC/C=C\[C@H](O)[C@H](O)C1=C(C)C(=O)[C@]2(O1)C(=O)N[C@@](O)(C(=O)c1ccccc1)[C@@H]2O
inactive: Potency [1] | Potency [2] | Potency [3] | Potency [4] | Potency [5]

CC(=O)N[C@H](Cc1c[nH]c2ccccc12)C(=O)OCc1cc(C(F)(F)F)cc(C(F)(F)F)c1
inactive: Potency [1] | Potency [2] | Potency [3] | Potency [4] | Potency [5]

COC(=O)c1ccccc1O[C@@H]1O[C@H](CO[C@@H]2OC[C@@H](O)[C@H](O)[C@H]2O)[C@@H](O)[C@H](O)[C@H]1O
inactive: Potency [1] | Potency [2] | Potency [3] | Potency [4] | Potency [5]

O=C(O)CCc1c(C(=O)O)[nH]c2cc(Cl)cc(Cl)c12
inactive: Potency [1] | Potency [2] | Potency [3] | Potency [4] | Potency [5]

O=C(N[C@H](Cc1ccccc1)C(=O)O)c1sc2cc(F)ccc2c1Cl
inactive: Potency [1] | Potency [2] | Potency [3] | Potency [4] | Potency [5]

COc1cc(C)c(C(=O)OC2C(C)OC(OC3CCC(C)C4C3C=C(C)C3/C(C)=C\CC/C(C)=C/C5(C)C=C(C(=O)O)C(C)CC56OC(=O)/C(=C(\O)C34C)C6=O)C(O)C2O)c(OC)c1 (stereo not given)
inactive: activity change, negative = cytotoxicity [1] 2.6% [at 11.6 µM] | activity change, negative = cytotoxicity [2] -4.04% [at 11.6 µM] | activity change, negative = cytotoxicity [3] -6.42% [at 11.6 µM] | activity change, negative = cytotoxicity [4] 1.13% [at 11.6 µM] | activity change, negative = cytotoxicity [5] 1.96% [at 11.6 µM]

Cc1cc(CNC(=O)c2cc(C(=O)NCc3ccc(F)c(C)c3)ncn2)ccc1F
inactive: Potency [1] | Potency [2] | Potency [3] | Potency [4] | Potency [5]

CC1(C)C2CC[C@]3(C)C(C(=O)C=C4[C@H]5C[C@@](C)(C(=O)O)CC[C@]5(C)CC[C@]43C)[C@@]2(C)CC[C@@H]1O (stereo not given in full)
inactive: Potency [1] | Potency [2] | Potency [3] | Potency [4] | Potency [5]

C/C=C1/[C@H](O[C@@H]2O[C@H](CO)[C@@H](O)[C@H](O)[C@H]2O)OC=C2C(=O)O[C@@H]3C[C@@H](C(C)CO)[C@H](COC(=O)C[C@H]21)[C@H]3C (stereo not given in full)
inactive: Potency [1] | Potency [2] | Potency [3] | Potency [4] | Potency [5]

CC1CC(=O)[C@]2(O)C(C(=O)OCCc3ccc(O)cc3)=CO[C@@H](O[C@@H]3O[C@H](CO)[C@@H](O)[C@H](O)[C@H]3O)[C@H]12 (stereo not given in full)
inactive: Potency [1] | Potency [2] | Potency [3] | Potency [4] | Potency [5]

CC1(C)CC[C@]2(C(=O)O[C@@H]3O[C@H](CO)[C@@H](O)[C@H](O)[C@H]3O)CC[C@]3(C)C(=CCC4[C@@]5(C)CC[C@H](O[C@@H]6O[C@H](C(=O)O)[C@@H](O[C@@H]7O[C@H](CO)[C@@H](O)[C@H](O)[C@H]7O)[C@H](O)[C@H]6O)C(C)(C)C5CC[C@]43C)C2C1 (stereo not given in full)
inactive: activity change, negative = cytotoxicity [1] 3.65% [at 11.6 µM] | activity change, negative = cytotoxicity [2] 12% [at 11.6 µM] | activity change, negative = cytotoxicity [3] 7.57% [at 11.6 µM] | activity change, negative = cytotoxicity [4] 4.63% [at 11.6 µM] | activity change, negative = cytotoxicity [5] 2.05% [at 11.6 µM]

CC1(C)CC2C3=CCC4[C@@]5(C)CC[C@H](OC6OCC(O)C(OC7OC(CO)C(O)C(O)C7O)C6O)C(C)(C)C5CC[C@@]4(C)[C@]3(C)C[C@H](O)[C@@]2(CO)[C@H](OC(=O)c2ccccc2)C1 (stereo not given in full)
inactive: activity change, negative = cytotoxicity [1] 18.5% [at 11.6 µM] | activity change, negative = cytotoxicity [2] 10.1% [at 11.6 µM] | activity change, negative = cytotoxicity [3] 0% [at 11.6 µM] | activity change, negative = cytotoxicity [4] 6.98% [at 11.6 µM] | activity change, negative = cytotoxicity [5] -1.17% [at 11.6 µM]

CC1CC2(O)OC(=O)C3=C2C(CCC3)[C@@]12C[C@@H](c1ccoc1)OC2=O (stereo not given in full)
inactive: Potency [1] | Potency [2] | Potency [3] | Potency [4] | Potency [5]

COc1ccc(/C=C/C(=O)O[C@@H]2[C@@H](O)[C@@H](O)[C@H](O[C@H]3[C@@H]4C=CO[C@@H](O[C@@H]5O[C@H](CO)[C@@H](O)[C@H](O)[C@H]5O)[C@@H]4[C@@]4(CO)O[C@@H]34)O[C@H]2C)cc1
inactive: Potency [1] | Potency [2] | Potency [3] | Potency [4] | Potency [5]

O=C(O)CC(CCc1ccccc1)OC1OC(CO)C(O)C(O)C1O (stereo not given)
inactive: Potency [1] | Potency [2] | Potency [3] | Potency [4] | Potency [5]

CC(=O)OC1C(C)C2C(OC3OC(CO)C(O)C(O)C3O)OC=C(C(=O)O)C2C1OC(=O)c1ccccc1 (stereo not given)
inactive: Potency [1] | Potency [2] | Potency [3] | Potency [4] | Potency [5]

O=C(/C=C/c1ccc(O)cc1)OC[C@@]1(O)C=C[C@@H]2C(C(=O)O)=CO[C@@H](O[C@@H]3O[C@H](CO)[C@@H](O)[C@H](O)[C@H]3O)[C@@H]21
inactive: Potency [1] | Potency [2] | Potency [3] | Potency [4] | Potency [5]

C/C=C(\C)C(=O)OC1CC2C(CC=C3CC(OC4CC(OC)C(OC5CC(OC)C(OC6CC(OC)C(OC7CC(OC)C(OC8CC(OC)C(OC9OC(CO)C(O)C(O)C9O)C(C)O8)C(C)O7)C(C)O6)C(C)O5)C(C)O4)CCC32C)C2(O)CCC(C(C)=O)C12C (stereo not given)
inactive: activity change, negative = cytotoxicity [1] -1.21% [at 6.55 µM] | activity change, negative = cytotoxicity [2] -0.231% [at 6.55 µM] | activity change, negative = cytotoxicity [3] -2.08% [at 6.55 µM] | activity change, negative = cytotoxicity [4] 2.5% [at 6.55 µM] | activity change, negative = cytotoxicity [5] -1.72% [at 6.55 µM]

COc1ccc(-n2[nH]c3c(cnc4ccccc43)c2=O)cc1
inactive: Potency [1] | Potency [2] | Potency [3] | Potency [4] | Potency [5]

C=C1[C@H](OC(C)=O)[C@H]2[C@@H](OC(C)=O)C(C)C[C@]2(OC(C)=O)C(=O)[C@H](C)/C=C/C(C)(C)C(=O)[C@H](OC(=O)C(C)C)[C@H]1OC(C)=O (stereo not given in full)
inactive: Potency [1] | Potency [2] | Potency [3] | Potency [4] | Potency [5]

CC(C)c1ccc2c(c1)C(O)CC1C(C)(C(=O)O)CCCC21C (stereo not given)
inactive: Potency [1] | Potency [2] | Potency [3] | Potency [4] | Potency [5]

COC(=O)C1C(c2ccc(O)cc2)C(C(=O)O)C1c1ccc(O)cc1 (stereo not given)
inactive: Potency [1] | Potency [2] | Potency [3] | Potency [4] | Potency [5]

Cc1[nH]c2ccccc2c1CC(=O)N[C@@H](Cc1ccccc1)C(=O)N(C)c1ccccc1
inactive: Potency [1] | Potency [2] | Potency [3] | Potency [4] | Potency [5]

C/C=C/C=C/C1=C2C(=O)C3(C)C4C(C(=O)CC(O)/C=C/C)=C(O1)C1(C)C2C2(C)OC1(O)C4(C)OC23O (stereo not given)
inactive: Potency [1] | Potency [2] | Potency [3] | Potency [4] | Potency [5]

CC1(C)CC[C@]2(C(=O)O[C@@H]3O[C@H](CO[C@@H]4O[C@H](CO)[C@@H](O)[C@H](O)[C@H]4O)[C@@H](O)[C@H](O[C@@H]4O[C@H](CO)[C@@H](O)[C@H](O)[C@H]4O)[C@H]3O)CC[C@]3(C)C(=CCC4[C@@]5(C)CC[C@H](O[C@@H]6OC[C@@H](O)[C@H](O)[C@H]6O)[C@@](C)(C(=O)O)C5CC[C@]43C)[C@@H]2C1 (stereo not given in full)
inactive: activity change, negative = cytotoxicity [1] 1.75% [at 11.6 µM] | activity change, negative = cytotoxicity [2] 0.621% [at 11.6 µM] | activity change, negative = cytotoxicity [3] 10.7% [at 11.6 µM] | activity change, negative = cytotoxicity [4] 10.6% [at 11.6 µM] | activity change, negative = cytotoxicity [5] 3.57% [at 11.6 µM]

CCCN1CCC[C@@H](c2cccc(S(C)(=O)=O)c2)C1
inactive: Potency [1] | Potency [2] | Potency [3] | Potency [4] | Potency [5]

CC(C)CC(=O)O[C@@H]1O[C@H](CO)[C@@H](O[C@H]2O[C@H](C)[C@@H](N[C@H]3C=C(CO)[C@@H](O[C@H]4O[C@H](CO)[C@@H](O[C@H]5O[C@H](CO)[C@@H](O[C@H]6O[C@H](CO)[C@@H](O)[C@H](O)[C@H]6O)[C@H](O)[C@H]5O)[C@H](O)[C@H]4O)[C@H](O)[C@H]3O)[C@H](O)[C@H]2O)[C@H](O)[C@H]1O
inactive: activity change, negative = cytotoxicity [1] 4.33% [at 11.6 µM] | activity change, negative = cytotoxicity [2] -1.75% [at 11.6 µM] | activity change, negative = cytotoxicity [3] 18.6% [at 11.6 µM] | activity change, negative = cytotoxicity [4] 2.23% [at 11.6 µM] | activity change, negative = cytotoxicity [5] -0.277% [at 11.6 µM]
